High-throughput results as filed in PubChem.
Most compounds without a hit are left out; they make up all but 2.4% or so of the library.
D2 PAM-1: Beta-Arrestin HTS for Positive Allosteric Modulators of the Human D2 Dopamine Receptor: Potentiators | D(2) dopamine receptor (Homo sapiens), P14416 | DiscoveRx D2 beta-arrestin cells, luminescence, 90 min; 100% = 57 uM dopamine signal | potentiation, % (no concentration beside the values) | actives 0.23% (n = 360,000) | AID 624464, 2012; in the data active = potentiation above about 50%; inconclusive = mostly about 30% to 49%
Target sequence (P14416 whole entry, looked up): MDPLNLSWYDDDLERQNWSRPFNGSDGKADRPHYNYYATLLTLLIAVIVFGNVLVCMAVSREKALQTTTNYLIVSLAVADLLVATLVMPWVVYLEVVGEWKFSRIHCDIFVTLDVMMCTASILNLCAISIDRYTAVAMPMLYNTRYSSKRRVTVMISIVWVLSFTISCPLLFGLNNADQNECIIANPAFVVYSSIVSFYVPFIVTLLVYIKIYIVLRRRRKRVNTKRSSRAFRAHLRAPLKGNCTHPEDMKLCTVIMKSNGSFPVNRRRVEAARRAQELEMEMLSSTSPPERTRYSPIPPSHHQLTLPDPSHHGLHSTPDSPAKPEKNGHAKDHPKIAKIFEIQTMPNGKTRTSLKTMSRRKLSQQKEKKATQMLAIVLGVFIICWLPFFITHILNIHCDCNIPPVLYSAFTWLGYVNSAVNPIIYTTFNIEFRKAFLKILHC
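D2 cells co-treated with compound plus 50 nM dopamine (EC20) for 90 min at 37 deg C to detect potentiation. Beta-arrestin recruitment was read as enzyme-fragment luminescence after 1 h at ambient temperature. Full response was set by 57 uM dopamine.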
D2 ag-1: Beta-Arrestin HTS for Positive Allosteric Modulators of the Human D2 Dopamine Receptor: Agonists; D(2) dopamine receptor (Homo sapiens), P14416; DiscoveRx PathHunter D2 beta-arrestin, luminescence, 90 min; 100% = 57 uM dopamine signal; activation, % (concentration not given with the values); actives 0.084% (n = 360,000); AID 624465, 2012; in the data active = activation above about 40%; inconclusive = between about 15% and that limit
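Agonist mode: compounds alone added to overnight-plated D2 PathHunter cells for 90 min at 37 C, with 57 uM final dopamine (EC100) defining full response. Beta-arrestin recruitment detected by chemiluminescent reagent, read after 1 h at ambient temperature.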
D2 PAM-2: HTS Assay for Positive Allosteric Modulators of the Human D2 Dopamine Receptor: Primary Screen for Potentiators | D(2) dopamine receptor (Homo sapiens), P14416 | HEK293 T-REx D2, calcium flux, EC20 dopamine potentiation | potentiation, % at 10 µM | actives 0.34% (n = 340,000);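 active = potentiation over 3 SD above the plate norm, cut at about 30% in these data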; note: 0% is about no effect
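Tetracycline-induced HEK293 T-REx cells force-coupled to calcium signalling expressed D2; compounds were pin-added after a 10 s baseline, read kinetically 180 s, then an EC20 dopamine challenge followed with a further 180 s calcium read.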
D2 ag-2: HTS Assay for Allosteric Agonists of the Human D2 Dopamine Receptor: Primary Screen for Agonists | HEK293 T-REx D2 cells, calcium flux agonist mode | AID 485358, 2010 | activation, % at 2 µM | actives 0.53% (n = 340,000);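 active = activation over 3 SD above normal in the single-dose calcium agonist read, cut at about 30% in these data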; note: 0% is about no effect
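In this primary screen, compounds producing a positive calcium signal within 180 s of addition to tetracycline-induced, force-coupled HEK293 Trex D2 cells are flagged; cells are dye-loaded with a no-wash calcium kit beforehand.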
D2 antag: HTS Assay for Allosteric Antagonists of the Human D2 Dopamine Receptor: Primary Screen for Antagonists; AID 485344, 2010; actives 2% (n = 340,000); inhibition, % at 10 µM; HEK293 TREx D2 cells, calcium flux, dopamine EC80; D(2) dopamine receptor (Homo sapiens), P14416; in the data active = inhibition above about 30%; inactive = below that, where a call was filed; note: 0% is about no effect
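Tetracycline-induced HEK293 T-REx cells expressing D2 force-coupled to calcium signalling were dye-loaded, exposed to compound for 180 s, then challenged with an EC80 of dopamine; calcium flux was followed kinetically for a further 180 s.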
* = called active by the depositor; ? = inconclusive; / = no result given.

SMILES	D2 PAM-1	D2 ag-1	D2 PAM-2	D2 ag-2	D2 antag
COc1ccc(-c2ccc3c(c2)S(=O)(=O)c2cccc(C(=O)N4CCN(C5CCCCC5)CC4)c2C3=O)cc1OC	118*	?	/	/	/
C=CCn1c(C)nnc1SCC(=O)Nc1ccccc1C(=O)NC1CC1	11	-3	4	0	4
COc1ccc(-c2noc(C3CCCN(S(=O)(=O)c4cccc(Cl)c4)C3)n2)cc1OC (stereo unspecified)	-3	-3	13	1	-1
CSc1ccc(C#N)cc1NC(=O)c1ccccc1C	-3	3	-17	1	51*
CCCCn1c(-c2nonc2N)nc2ccccc21	-21	-1	0	1	1
O=C1CCCCCN1CSc1nc2ccccc2s1	-6	-4	36*	-2	3
N/C(=N\OC(=O)c1ccco1)c1ccc(Br)cc1	52*	10	-7	3	-8
CN1CCN(Cc2cc(=O)oc3ccc(Cl)cc23)CC1	-15	-4	-6	1	45*
Cc1ccc(NC(=O)/C(C#N)=C(\N)C(Cl)(Cl)Cl)nc1	1	0	19	0	33*
Cc1ccc(CN2CCC(c3nc4ccc(Cl)cc4[nH]3)CC2)cc1	-31	-1	-15	0	87*
COc1ccc(S(=O)(=O)N2CCCCC2)cc1NC(=O)Cc1ccsc1	-9	7	-3	-1	30*
CC(C)n1cc(C(=O)c2ccccc2O)cc(C#N)c1=O	-9	-3	-2	0	-8
Cc1cc2nnc(SCC(=O)N3CCCCC3)n2c(N)n1	-5	-5	16	0	2
COC(=O)c1cc2oc(C)cc2n1CC(=O)Nc1ccc(C(C)C)cc1	/	/	-7	0	/
O=C(N/N=C/c1ccc(OC(F)F)cc1)C1=COCCO1	-8	-3	-8	2	-24
N/C(=N\OC(=O)c1cccs1)c1ccc(Cl)cc1	?	50*	-6	0	-7
C=CCn1c(CCNC(=O)c2cccs2)nnc1SCC(=O)Nc1cccc(C(C)=O)c1	-21	-1	7	0	34*
Cc1c(C)n(C)c2ccc(C(=O)NCCCN3CCN(c4ccc(F)cc4)CC3)cc12	-37	-5	-23	0	-17
Cc1cccc(N2CCN(C(=O)CCc3c(C)nc4ncnn4c3C)CC2)c1C	/	/	5	0	/
CC(=O)Oc1cccc(N2C(=O)c3cccc4c([N+](=O)[O-])ccc(c34)C2=O)c1	107*	41*	-2	2	4
NCCC(=O)N1c2ccccc2Sc2ccc(Cl)cc21	-7	-5	-13	42*	48*
CCCCOc1ccc(Cl)cc1CSc1nnc(CC)n1N	9	1	/	1	36*
CCc1ccccc1NC(=O)CN1C(=O)COc2ccc(S(=O)(=O)N3CCCCCC3)cc21	/	/	-1	-1	/
CCCN(Cc1nnc(-c2cccs2)o1)C(=O)CN1C(=O)NC2(CCC(C)CC2)C1=O (stereo unspecified)	0	-4	13	0	2
O=c1c2cc(N3CCOCC3)ccc2[nH]c(=S)n1CCCN1CCCCCC1	-50	2	-29	0	39*
SMILES	D2 PAM-1	D2 ag-1	D2 PAM-2	D2 ag-2	D2 antag
Nc1nonc1-c1nc2ccccc2n1CC(=O)N1CCN(c2ccc(F)cc2)CC1	-11	1	50*	1	-30
CC(C)n1nnnc1-c1ccc(Cl)cc1	-4	1	14	0	-6
COc1ccc(OCC(O)CNC(C)c2ccccc2)cc1 (stereo unspecified)	-5	-1	6	2	-10
CC(=O)N1CCN(C(=O)c2cc(S(=O)(=O)N3CCN(c4ccccc4)CC3)ccc2Cl)CC1	?	-4	49*	0	5
COc1cccc(-n2c(=O)c3sc4ccccc4c3n(CC(=O)NC3CCCCC3)c2=O)c1	/	/	9	-1	/
Cc1ccc(Cl)c(OCCN2CCc3ccccc3C2)c1	-6	-2	-16	2	66*
COc1ccccc1-n1nnnc1SCc1cc2c(cc1Br)OCO2	-14	-2	43*	0	-9
CC(=O)c1ccc(N2CCN(C(=O)/C=C/c3ccc(S(=O)(=O)N4CCOCC4)cc3)CC2)cc1	-7	-3	-8	1	50*
Cc1cc(C)nc(SCc2ccc(C(=O)N/N=C/c3cccc(O)c3O)cc2)n1	59*	11	22	2	-45
CC[C@@H]1CC2=C(C(=O)OC(C)(C)O2)[C@H](c2ccc(Cl)cc2)O1	0	5	/	/	/
COc1ccc(NC(=O)Cn2c(SCc3cccc(Cl)c3)nc3ccncc32)c(OC)c1OC	/	/	-19	/	/
CCCCNC(=O)Cc1coc2ccc3ccccc3c12	-4	0	33*	1	-9
CN(C)c1ccc(CNC(=O)C2CCN(S(=O)(=O)c3ccc4[nH]c(=O)ccc4c3)CC2)cc1	/	/	13	0	/
CCOC(=O)C(=CNc1ccc(OC)cc1[N+](=O)[O-])C(=O)OCC	8	9	-4	2	31*
Fc1cccc(Cc2c(-c3ccco3)nc3ccc(Br)cn23)c1	-7	-12	/	/	/
COc1ccc(Cc2nc(-c3ccc(Br)cc3)no2)cc1	18	-1	-10	0	31*
Cc1ccc(C(=O)O/N=C(\N)c2ccc(Br)cc2)cc1C	?	10	-10	-2	-8
Cc1ccc(CSc2sc(C(=O)c3ccccc3)c(N)c2C#N)cc1	21	-4	-3	0	18
COc1ccc(S(=O)(=O)NC2CCSc3ccccc32)cc1NC(C)=O (stereo unspecified)	-4	-1	16	0	-2
Cc1ccc(CSc2ccc(S(=O)(=O)N3CCCC3)cn2)cc1	0	-3	6	-2	8
Cc1ccnc2c1ccc1c(C)ccnc12	-25	-5	-18	1	43*
O=C(CCc1ccc(Oc2cc([N+](=O)[O-])cc([N+](=O)[O-])c2)cc1)N1CCCCCC1	75*	?	-5	-1	37*
COc1ccc(N(CC(=O)NCCc2ccc(C)cc2)S(=O)(=O)c2c(C)noc2C)cc1	19	4	-7	0	1
Cc1cc(F)ccc1S(=O)(=O)N1CCCOC1CNC(=O)C(=O)NCCCN1CCOCC1 (stereo unspecified)	-23	3	-7	32*	20
COCCn1c(N)c(C#N)c2nc3ccccc3nc21	-4	1	-5	1	36*
Cc1ccc(S(=O)(=O)N(C)C)cc1NC(=S)N1CCc2ccccc21	-29	-6	-28	2	55*
